Laboratory results taken from PubChem BioAssay (NCATS).
Inconclusive results are not listed. Activity calls are given as the source filed them. Unless noted, calls come from the whole dose curve.

Columns and labels:
[1] = qHTS for Inhibitors of the Functional Ribonucleoprotein Complex (vRNP) of Lassa (LASV) Arenavirus: LASV Primary Screen - GLuc reporter signal (AID 1347082; calls by dose curve; tested in HEK293 reporter line; note: nearly all actives have a fitted effect of over 60% in size)
[2] = qHTS for Inhibitors of the Functional Ribonucleoprotein Complex (vRNP) of Lassa (LASV) Arenavirus: Viability assay - alamar blue signal for LASV Primary Screen (AID 1347083; calls by dose curve; tested in HEK293 reporter line; note: nearly all actives have a fitted effect of over 80% in size)
[3] = qHTS for Inhibitors of the Functional Ribonucleoprotein Complex (vRNP) of Lymphocytic Choriomeningitis Arenaviruses (LCMV): Viability assay - alamar blue signal for LCMV Primary Screen (AID 1347085; calls by dose curve; tested in HEK293 reporter line; note: nearly all actives have a fitted effect of over 80% in size)
[4] = target: Nucleoprotein (Lymphocytic choriomeningitis virus (strain Armstrong)) (UniProt P09992); assay: qHTS for Inhibitors of the Functional Ribonucleoprotein Complex (vRNP) of Lymphocytic Choriomeningitis Arenaviruses (LCMV): LCMV Primary Screen - GLuc reporter signal (AID 1347086); note: nearly all actives have a fitted effect of over 70% in size
Nucleoprotein (Lymphocytic choriomeningitis virus (strain Armstrong)), sequence (P09992 whole entry, looked up): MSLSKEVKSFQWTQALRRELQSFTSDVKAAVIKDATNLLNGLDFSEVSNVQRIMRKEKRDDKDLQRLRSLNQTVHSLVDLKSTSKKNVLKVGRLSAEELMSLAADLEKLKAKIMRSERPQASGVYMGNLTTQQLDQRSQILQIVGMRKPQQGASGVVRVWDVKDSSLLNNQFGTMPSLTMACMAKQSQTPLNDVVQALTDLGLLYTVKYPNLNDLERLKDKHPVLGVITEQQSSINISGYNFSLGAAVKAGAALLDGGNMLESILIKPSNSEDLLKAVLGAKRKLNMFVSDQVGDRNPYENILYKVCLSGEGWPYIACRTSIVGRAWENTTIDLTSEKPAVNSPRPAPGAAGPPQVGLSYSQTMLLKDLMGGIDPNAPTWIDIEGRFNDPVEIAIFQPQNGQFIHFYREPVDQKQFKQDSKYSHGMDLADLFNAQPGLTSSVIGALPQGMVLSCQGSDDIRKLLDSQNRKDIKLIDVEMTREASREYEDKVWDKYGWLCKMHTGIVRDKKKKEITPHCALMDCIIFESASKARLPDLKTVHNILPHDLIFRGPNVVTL

Measured: Potency
Note: series mostly up to about 57 µM.

C[C@@H](O)[C@H]1C(=O)N2C(C(=O)O)=C([C@H]3CCCO3)S[C@H]12
inactive: all assays above

COC(=O)C1=C(C)NC(C)=C(C(=O)OC)C1c1ccccc1[N+](=O)[O-]
inactive: all assays above

CN(C)CCn1nnnc1SCC1=C(C(=O)O)N2C(=O)[C@@H](NC(=O)Cc3csc(N)n3)[C@H]2SC1
inactive: all assays above

O=C1NC2CCCCN2C12CCN(CCCN1c3ccccc3CCc3ccc(Cl)cc31)CC2 (stereo not given)
inactive: all assays above

CCCC(=O)O[C@]1(C(=O)CCl)[C@@H](C)C[C@H]2[C@@H]3CCC4=CC(=O)C=C[C@]4(C)[C@@]3(F)C(=O)C[C@@]21C
inactive: all assays above

CC1=C(CC(=O)O)c2cc(F)ccc2/C1=C\c1ccc(S(C)=O)cc1 (stereo not given)
inactive: all assays above

COc1ccccc1N1CCN(CCCNc2cc(=O)n(C)c(=O)n2C)CC1
inactive: all assays above

Cc1cccc(C)c1NC(=O)CN1CCCC1
inactive: all assays above

O=C(O)CCC(=O)c1ccc(-c2ccccc2)cc1
inactive: all assays above

Cc1[nH]c(C)c(Cl)c(=O)c1Cl
inactive: all assays above

Brc1c(NC2=NCCN2)ccc2nccnc12
inactive: all assays above

CN1CCN(C2=Nc3cc(F)ccc3Cc3ccccc32)CC1
inactive: all assays above

CC(=O)Nc1cccc(O)c1
inactive: all assays above

COCC(=O)O[C@]1(CCN(C)CCCc2nc3ccccc3[nH]2)CCc2cc(F)ccc2[C@@H]1C(C)C
inactive: all assays above

Cl/C(=C\n1cncn1)c1ccc(Cl)cc1Cl
inactive: all assays above

Oc1cccc2[nH]ccc12
inactive: all assays above

Cc1cccc(N(C)C(=S)Oc2ccc3c(c2)C2CCC3C2)c1 (stereo not given)
inactive: all assays above

CCC(C(=O)OCCN1CCOC(c2ccccc2)C1C)c1ccccc1 (stereo not given)
inactive: all assays above

CCCCN1CCCC1C(=O)Nc1c(C)cc(C)cc1C (stereo not given)
inactive: all assays above

CN(C)CCN(Cc1ccccc1)c1ccccn1
inactive: all assays above

CCOCC(O)COc1ccc(NC(=O)CC[S+](C)C)cc1 (stereo not given)
inactive: all assays above

CCCCCCc1ccc(O)cc1O
inactive: all assays above

O=C(NC1CCN(CCc2c[nH]c3ccccc23)CC1)c1ccccc1
inactive: all assays above

CC1=C(C(=O)OC(C)C)C(c2cccc([N+](=O)[O-])c2)C(C(=O)OC2CN(C(c3ccccc3)c3ccccc3)C2)=C(N)N1 (stereo not given)
inactive: all assays above

CO/N=C(/C(=O)N[C@@H]1C(=O)N2C(C(=O)O)=C(Cn3nnc(C)n3)CS[C@H]12)c1csc(N)n1
inactive: all assays above

CCCCNc1ccc(C(=O)OCCN(C)C)cc1
inactive: all assays above

CCCCNc1cc(C(=O)O)cc(S(N)(=O)=O)c1Oc1ccccc1
inactive: all assays above

N=C(N)c1ccc(OCCCOc2ccc(C(=N)N)cc2)cc1
inactive: all assays above

Cc1ncc(COP(=O)(O)O)c(C=O)c1O
inactive: all assays above

CCOc1cc(N)c(Cl)cc1C(=O)NCC1CN(Cc2ccc(F)cc2)CCO1 (stereo not given)
inactive: all assays above

CCCCNc1c(C(=O)OCC)c(C)nc2c1cnn2CC
inactive: all assays above

O=C(O)CNC(=O)c1ccccc1I
inactive: all assays above

O=C(O)Cn1c(C(=O)Nc2nc(-c3ccccc3Cl)cs2)cc2ccccc21
inactive: all assays above

CCOC(=O)CN1CCCC1=O
inactive: all assays above

CCCN(CCC)C(=O)C(CCC(=O)OCCCN1CCN(CCOC(=O)Cc2c(C)n(C(=O)c3ccc(Cl)cc3)c3ccc(OC)cc23)CC1)NC(=O)c1ccccc1 (stereo not given)
inactive: all assays above
